Out of some 39,000 compounds screened, about 220 (0.56%) showed activity. The list comes from a sample in which actives are over-represented; it also holds similar structures and randomly drawn compounds. Values without a mark were called inactive.
System: Escherichia coli K-12 BW25113
Test: relative growth (OD600 normalised to plate interquartile mean) (fraction); higher = less growth inhibition, active = 0.2 or less
Details: 50 µM; LB; incubation time: overnight (16-24 h)
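Note: Wild-type cells incubated without shaking, value is the mean of two biological replicates.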

Row | SMILES | relative growth
1 | CCC(=O)Nc1cnc(OC)nc1OC | 1.01
2 | COc1ccccc1C#Cc1cnc2c(c1)C(=O)N([C@@H](C)CO)C[C@@H](C)[C@@H](CN(C)C(=O)c1ccc3c(c1)OCO3)O2 | 1.03
3 | O=C(NCCCN1CCOCC1)[C@H]1N[C@H]2c3ccc(C4=CCCCC4)c(=O)n3C[C@H]2[C@@H]1CO | 0.98
4 | C[C@H]1CN([C@@H](C)CO)C(=O)c2cc(NS(=O)(=O)c3cn(C)cn3)ccc2O[C@H]1CN(C)Cc1ccc(C(=O)Nc2ccccc2N)cc1 | 1.04
5 | O=C(NO)c1cn(CC(=O)N2CCC3(CC2)C(=O)NCN3c2ccccc2)nn1 | 0.94
6 | O=C(NO)c1cn(-c2cccc(C(=O)N3CCC4(CC3)C(=O)NCN4c3ccccc3)c2)nn1 | 0.0368 (active)
7 | C=CC1=C(C(=O)O)N2C(=O)[C@@H](NC(=O)/C(=N\OCC(=O)O)c3csc(N)n3)[C@H]2SC1 | 0.0479 (active)
8 | CC(C)(O/N=C(\C(=O)N[C@@H]1C(=O)N2C(C(=O)O)=C(C[N+]3(CCNC(=O)c4ccc(O)c(O)c4Cl)CCCC3)CS[C@H]12)c1csc(N)n1)C(=O)O | 0.0469 (active)
9 | COc1oc(C(=O)NC2CCCCC2)c(-c2ccc(Cl)cc2)c1S(=O)(=O)c1cccc(Cl)c1 | 0.914
10 | CC(C)(C)c1ccc(NC(=O)N[C@H]2CCCc3ccccc32)cc1 | 1.03
11 | C[C@@H]1CN([C@H](C)CO)C(=O)c2cc(C#CCN(C)C)cnc2O[C@H]1CN(C)C(=O)CCN1CCCCC1 | 0.983
12 | COc1cc(N2CCC3(CC2)CNC(=O)CO3)ncn1 | 0.968
13 | CC[C@H]1OC(=O)[C@H](C)[C@@H](O[C@H]2C[C@@](C)(OC)[C@@H](O)[C@H](C)O2)[C@@H](C)[C@@H](O[C@H]2O[C@H](C)C[C@H](N(C)C)[C@H]2O)[C@](C)(O)C[C@@H](C)C(=O)[C@H](C)[C@@H](O)[C@]1(C)O | 0.375
14 | CON=C(C(=O)N[C@@H]1C(=O)N2C(C(=O)O)=C(CSc3nc(=O)c(O)nn3C)CS[C@H]12)c1csc(N)n1 | 0.0335 (active)
15 | Cc1noc(C)c1S(=O)(=O)N(C)C[C@@H]1OCCCC[C@H](C)Oc2ccc(NC(=O)Nc3ccc(F)cc3)cc2C(=O)N([C@H](C)CO)C[C@@H]1C | 1
16 | NS(=O)(=O)c1cc(-c2nn[nH]n2)c(NCc2cccs2)cc1Cl | 0.965
17 | CCNC(=O)[C@@H]1[C@@H](CO)[C@@H]2Cn3c(ccc(-c4cccc(C(=O)N(C)C)c4)c3=O)[C@H]1N2 | 1.02
18 | CO/N=C(\C(=O)N[C@@H]1C(=O)N2C(C(=O)O)=C(C[N+]3(C)CCCC3)CS[C@H]12)c1csc(N)n1 | 0.0339 (active)
19 | CO[C@H]1CN(C)C(=O)c2cc(NC(=O)Nc3cccc(F)c3)ccc2OC[C@@H](C)N(C(=O)Nc2c(C)noc2C)C[C@H]1C | 0.978
20 | O=C(O)CCC(=O)N1CC(=O)Nc2ccccc21 | 0.964

Row | SMILES | relative growth
21 | Cc1cn([C@H]2C[C@H](F)[C@@H](CO)O2)c(=O)[nH]c1=O | 0.276
22 | C[C@H](CO)N1C[C@H](C)[C@H](CN(C)Cc2ccc(-c3ccccc3)cc2)Oc2c(NC(=O)c3nc4ccccc4s3)cccc2C1=O | 1.01
23 | C[C@H](CO)N1C[C@H](C)[C@@H](CN(C)C(=O)Nc2ccc(C(F)(F)F)cc2)Oc2ccc(NS(=O)(=O)c3ccc(Cl)cc3)cc2CC1=O | 0.982
24 | C[C@H](CO)N1C[C@H](C)[C@H](CN(C)S(=O)(=O)c2ccccc2F)Oc2ncc(C#Cc3ccccc3F)cc2C1=O | 0.997
25 | C[C@H]1CN([C@@H](C)CO)C(=O)c2cccc(NS(=O)(=O)c3ccccc3)c2O[C@H]1CN(C)S(C)(=O)=O | 0.967
26 | C[C@@H]1CCCCO[C@@H](CN(C)S(=O)(=O)c2ccccc2)[C@@H](C)CN([C@H](C)CO)C(=O)c2cc(NC(=O)C3CCCCC3)ccc2O1 | 1.01
27 | C[C@@H]1CN([C@@H](C)CO)C(=O)Cc2cc(NC(=O)Cc3ccccc3)ccc2O[C@@H]1CN(C)Cc1ccc(Oc2ccccc2)cc1 | 0.987
28 | O=C(C[C@H]1CC[C@@H](NC(=O)c2cccnc2)[C@H](CO)O1)NCCN1CCCCC1 | 1
29 | Cc1noc(C)c1NC(=O)Nc1ccc2c(c1)C(=O)N([C@@H](C)CO)C[C@@H](C)[C@H](CN(C)Cc1ccncc1)OCCCC[C@H](C)O2 | 0.993
30 | CN(C)CCOC(c1ccccc1)c1ccccc1.Cl | 1.12
31 | COc1ccc(S(=O)(=O)Nc2ccc3c(c2)C(=O)N([C@@H](C)CO)C[C@@H](C)[C@@H](CN(C)S(=O)(=O)c2cn(C)cn2)O3)cc1 | 0.994
32 | C[C@@H]1CN([C@H](C)CO)C(=O)Cc2cc(NC(=O)Nc3ccc4c(c3)OCO4)ccc2O[C@@H]1CN(C)Cc1ccc(C(F)(F)F)cc1 | 1.02
33 | O=C([O-])CCC(=O)OCC(NC(=O)C(Cl)Cl)C(O)c1ccc([N+](=O)[O-])cc1.[Na+] (centres undefined) | 0.0517 (active)
34 | Cc1ccc(S(=O)(=O)N(C)C[C@@H]2OCCCC[C@H](C)Oc3ccc(NC(=O)Nc4ccc(F)cc4)cc3C(=O)N([C@H](C)CO)C[C@H]2C)cc1 | 0.983
35 | CO[C@H]1/C=C\O[C@@]2(C)Oc3c(C)c(O)c4c(O)c(c(/C=N/N=C/N5CCCCC5)c(O)c4c3C2=O)NC(=O)/C(C)=C\C=C/[C@H](C)[C@H](O)[C@@H](C)[C@@H](O)[C@@H](C)[C@H](OC(C)=O)[C@@H]1C | 0.65
36 | COC[C@H](C)N1C[C@H](C)[C@@H](CN(C)Cc2ccc(Oc3ccccc3)cc2)Oc2c(NC(=O)c3ccncc3)cccc2C1=O | 1
37 | O=C1C=CC(=O)N1 | 0.0291 (active)
38 | C[C@H]1CCCCO[C@H](CN(C)S(C)(=O)=O)[C@@H](C)CN([C@@H](C)CO)C(=O)c2cc(NC(=O)c3ccncc3)ccc2O1 | 1.01
39 | CN(C)c1ccc(O)c2c1C[C@H]1C[C@H]3[C@H](N(C)C)C(=O)[C@@H](C(N)=O)C(=O)[C@@]3(O)C(=O)[C@H]1C2=O | 0.0587 (active)

Reference: the supplement of paper PMC9446081
